# From PubChem
# In the library only some 3.2% were active in any assay of this set; here they are far more common.
# AMA1-RON2 inh: AMA1-RON2 (P. falciparum) interaction inhibition. AlphaScreen AMA1-biotinylated RON2 peptide binding. Potency, µM (doses to about 58.2 µM), for the others: top-dose activity change, negative = inhibition, most hits filed as inhibitors. 0.2% of 360,000 active. AID 720542;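 note: 0% = vehicle wells and -100% = peptide control; nearly all actives have a fitted effect of over 45% in size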
#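 AMA1 (3D7) with his tag at 25 nM final met compounds first, then biotinylated RON2 peptide at 25 nM; detection used donor plus acceptor beads, 10 µg/mL apiece, read by AlphaScreen after 30 min at room temperature.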
# Sm TGR block: S. mansoni TGR enzyme inhibition; purified TGR, DTNB reduction, TNB absorbance 405 nm; AID 485364; 3% of 360,000 active; Potency, µM (highest dose often 114 µM), for the others: top-dose activity change, negative = inhibition, usual class: inhibitors; Q962Y6; note: nearly all actives have a fitted effect of over 60% in size
#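 TGR 20 nM + NADPH 100 uM (dispensed conc.), cpd preinc 15 min RT; start with NADPH (500 uM addition) then DTNB (15 mM addition). Kinetic TNB absorbance, 405 nm filter. Four-parameter Hill fit across titration.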
# AmpC inh no detg: inhibitors of E. coli AmpC beta-lactamase without detergent; P00811; AmpC nitrocefin hydrolysis, absorbance 480 nm, 0.0001% Triton; Potency, µM (top dose mostly 57.1 µM), for inactives: at the highest dose activity change, negative = inhibition, actives largely listed as inhibitors; 0.52% of 330,000 active;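 note: plate controls were no compound for no effect and no enzyme for full effect; nearly all actives have a fitted effect of over 20% in size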
# Target sequence (P00811 whole entry, looked up): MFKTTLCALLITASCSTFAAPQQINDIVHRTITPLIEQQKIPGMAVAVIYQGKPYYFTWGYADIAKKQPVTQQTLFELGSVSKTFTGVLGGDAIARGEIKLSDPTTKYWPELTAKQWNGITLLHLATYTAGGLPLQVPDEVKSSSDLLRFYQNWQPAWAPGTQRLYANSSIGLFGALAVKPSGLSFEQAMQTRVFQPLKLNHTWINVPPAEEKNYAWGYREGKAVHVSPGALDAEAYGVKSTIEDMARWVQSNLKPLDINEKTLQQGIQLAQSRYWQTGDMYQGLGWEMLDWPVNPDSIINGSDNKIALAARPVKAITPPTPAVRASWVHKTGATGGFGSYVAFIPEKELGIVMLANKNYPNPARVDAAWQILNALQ
#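 20 mM phosphate pH 7.0 + 0.01% (detergent screen) or 0.0001% Triton X-100; 5.3 nM AmpC reagent; cpd preinc 15 min RT; nitrocefin (800 uM stock) to start; A480 q20 s × 4 min; Activity was normalised to no-enzyme and no-compound control wells.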
# RE007 growth inh: less growth of the S. pombe RE007 Vpr strain; S. pombe RE007 Vpr strain, BacTiter-Glo ATP luminescence, 24 h; Potency, µM (highest dose often 92.2 µM), for the others: top-dose activity change, negative = less growth, most hits filed as inhibitors; 0.21% of 360,000 active; AID 651644; active = well fitted falling curve with a large enough effect; inconclusive = small, poorly fitted or top-dose-only effect; inactive = no such curve, though single readings can be large or run the other way; note: nearly all actives have a fitted effect of over 50% in size
#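 Fission yeast strain RE007, carrying one chromosomally integrated HIV-1 vpr copy, was seeded at OD 0.01 in PMG+AL medium with 23 nL pinned compound. After 24 h at 30 °C and 99% humidity, viability was read by BacTiter-Glo luminescence.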
# AmpC detergent: AmpC beta-lactamase inhibition with detergent present; Potency, µM (doses to about 114 µM), without a hit: at the highest dose activity change, negative = inhibition, actives largely listed as inhibitors; AmpC hydrolysis of nitrocefin, absorbance 480 nm, 0.01% Triton; 0.041% of 370,000 active;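 note: 0% = no-compound wells and -100% = no-enzyme wells; nearly all actives have a fitted effect of over 25% in size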
#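 AmpC (5.3 nM in the dispensed reagent) in 20 mM phosphate pH 7.0 with 0.01% (detergent screen) or 0.0001% Triton X-100 was preincubated with compounds for 15 min at room temperature. Nitrocefin was then added from an 800 uM solution, and hydrolysis was followed at 480 nm.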
# An asterisk follows results filed as active; ? = inconclusive; nt = no result shown. Unless noted, calls come from the whole dose curve; as a rule, active = well fitted curve in the direction sought with a large enough effect; inconclusive = small, poorly fitted or top-dose-only effect, or another doubt; inactive = no such curve, though single readings can be large; an effect the other way counts as inactive or inconclusive. Unless noted, % is set by controls: 0 for no effect and ±100 for the full control effect; potency is the fitted concentration of half-maximal effect.
SMILES,AMA1-RON2 inh,Sm TGR block,AmpC inh no detg,RE007 growth inh,AmpC detergent
O=C(O)c1cccc(NC2=C(N3CCOCC3)C(=O)c3ccccc3C2=O)c1,-1.1%,44.7µM*,-2.3%,-15.7%,-1.2%
COc1ccc(CCNC(=O)C(=O)NCC(c2ccco2)S(=O)(=O)c2cccs2)cc1 (centres undefined),nt,31.6µM*,nt,nt,-0.7%
O=C(Nc1ccccc1Sc1ccccc1)C1CCCO1 (centres undefined),2.5%,44.7µM*,0.6%,13.5%,?
COC(=O)c1cc(C(=O)OC)n(Cc2ccc(F)cc2)c1C,1.2%,1.8%,-1.8%,-8.0%,-1.0%
O=C(COC(=O)CNC(=O)c1ccco1)Nc1ncc(Cl)cc1Cl,6.6%,39.8µM*,-18.6%,19.9%,0.4%
CCc1cc(C(=O)NNC(=S)NC2CCCCC2)cs1,127.5%,-4.7%,?,3.5%,3.5%
Cc1ccc(N(CC2CO2)S(=O)(=O)c2ccc([N+](=O)[O-])cc2)cc1 (centres undefined),-2.2%,31.6µM*,-10.4%,-1.5%,0.3%
CC(=O)Nc1c2c(nn1-c1ccc(C)cc1C)CSC2,-0.6%,-30.0%,?,1.0%,2.0%
COc1cc(Cl)c(C)cc1NC(=O)CSc1sc2c(O)cc(=O)[nH]c2c1C#N,-8.0%,-10.2%,1.58µM*,19.5%,-4.1%
CCCC(=O)Nc1c(C(=O)OCC)[nH]c2ccccc12,0.4%,5.8%,20µM*,5.9%,5.1%
Cc1cc(Cl)ccc1N(CC(=O)NCCSCc1ccco1)S(C)(=O)=O,5.3%,17.8µM*,29.3%,13.6%,7.5%
Cc1ccc2c(CN3CC(C)CC(C)C3)cc(=O)oc2c1 (centres undefined),-3.0%,89.1µM*,-18.8%,2.2%,1.8%
O=C(/C=C/c1ccc(Cl)cc1)N(Cc1ccccc1)C1CCS(=O)(=O)C1 (centres undefined),6.8%,-10.5%,104.5%,23.7%,-13.9%
Cc1ccc(-c2ccc(=O)n(CCC(=O)NCCc3ccccc3)n2)cc1,nt,1.5%,nt,nt,7.2%
COc1ccc(-c2nnc(SCC(=O)NCCc3ccccc3)nc2-c2ccc(OC)cc2)cc1,nt,1.1%,nt,nt,2.1%
CC1(C)CC(=O)C(C(C2=C(O)CC(C)(C)CC2=O)c2ccco2)C(=O)C1 (centres undefined),0.9%,?,-43.9%,13.0%,-11.7%
CCOC(=O)c1c(NC(=O)CSc2ccccc2C(=O)O)sc(C)c1C,16.6%,-11.0%,37.1%,10.0%,17.4%
CCc1ccccc1NC(=O)C1CCN(C(=O)N2CC(C)Oc3ccc(Cl)cc32)CC1 (centres undefined),nt,-3.5%,nt,nt,18.0%
Cc1cc(C)cc(Nc2cc(C(=O)NCc3ccccc3)c3ccccc3n2)c1,nt,35.5µM*,nt,nt,8.5%
Oc1cncc(Cc2ccccc2)c1,7.2%,31.6µM*,-1.3%,23.1%,-9.7%
Cc1c(Cl)cccc1NC(=O)CSc1cc(-c2ccccc2)ncn1,nt,-1.7%,nt,nt,0.4%
CC(=O)Nc1ccc2nc3c(=O)[nH]c(=O)[nH]c3nc2c1,nt,-12.6%,nt,nt,4.4%
CCN1CCOC(=O)C1CC(=O)Nc1ccc(C)c(Cl)c1 (centres undefined),nt,11.2µM*,nt,nt,0.6%
COc1ccccc1-c1nnc(SCC(=O)c2ccc(F)cc2)n1-c1ccccc1,nt,0.6%,nt,nt,-1.3%
COc1ccccc1-c1nnc(NC(=O)CCS(=O)(=O)c2ccccc2)o1,33.5%,39.8µM*,-4.6%,-17.4%,2.4%
CC(=O)c1ccc(S(=O)(=O)N2CCCC2)cc1,1.9%,44.7µM*,-8.9%,12.9%,-4.7%
CCc1ccc(OC(C)C(=O)Nc2c(C(=O)c3ccccc3)oc3ccccc23)cc1 (centres undefined),nt,7.3%,nt,nt,-5.2%
CCOc1ccc(CC(=O)NC2CC(C)(C)N(C)C(C)(C)C2)cc1OCC,-6.6%,-0.4%,-1.5%,-9.1%,-6.0%
CCC(=O)N1CCc2cc(Br)cc(S(=O)(=O)N3CCCC(C(=O)Nc4cccc(F)c4)C3)c21 (centres undefined),nt,49.5%,nt,nt,23.7%
Cn1c(Oc2ccccc2NCc2cc(Br)ccc2O)cc(=O)n(C)c1=O,-1.6%,-3.6%,22.4µM*,9.1%,?
